About 18,000 (4.4%) of roughly 410,000 compounds were called active. Roughly 7% stayed inconclusive and do not appear here. This is one part of a sample in which actives are shown more often than they occur. No stated cut-off is given here; in the data, active means activity change below about -60%; inconclusive means no clear call, values can overlap the other calls; inactive means above about -39%.
assay: qHTS Assay for inhibitors of the human cytomegalovirus (HCMV); settings: HFF cells, HCMV-luciferase reporter, 72 h; at 57.5 µM; active compounds read low
In short: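 Screen run at 2 compound doses on HFFs infected with reporter HCMV, MOI 1 PFU/cell. Luciferase activity from cell lysates at 72 h post infection gave inhibition relative to buffer-only and Salinomycin wells.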
On the % scale 0 is the no-effect control and ±100 the full control effect.

SMILES	activity change, negative = inhibition
CN1OC[C@@H]2CN(S(=O)(=O)c3cccc(C(F)(F)F)c3)[C@H](c3ccc(-c4cc5ccccc5o4)cc3)C[C@@H]21	-67.9% (active)
Cc1cccc(Nc2nc(C)nc(N)c2S(=O)(=O)c2ccccc2)c1	0.44% (inactive)
CCOc1ccc(-c2cc(C)n3nc(C(=O)Nc4ccc(C)c(C)c4)cc3n2)cc1	-5.97% (inactive)
Cc1ccc(C)c(N2CCN(C(=O)C3CCC(CNS(=O)(=O)c4cccs4)CC3)CC2)c1 (centres undefined)	-30% (inactive)
CCOc1ccc(NC(=O)C(=O)NCCc2csc3nc(-c4ccccc4F)nn23)cc1	18.8% (inactive)
COc1ccc(-n2c(SCC(=O)Nc3sc4c(c3C#N)CCCC4)nnc2-c2ccc(O)cc2)cc1	-15.5% (inactive)
COc1ccccc1CNS(=O)(=O)c1ccc(C)cc1	-4.42% (inactive)
Cc1c(Cl)cccc1-c1ccc(CNCCCSc2nnnn2C)o1	-0.502% (inactive)
C=CCN1C(=O)N(Cc2ccccc2)c2ccccc2S1(=O)=O	8.55% (inactive)
C=CCSc1nsc(NC(=O)Nc2cccc(C(C)=O)c2)n1	-101% (active)
CCc1ccccc1NC(=S)N(CCN1CCCCCC1)Cc1ccco1	29.5% (inactive)
CN(NC(=O)c1ccccc1F)c1nc(C(F)(F)F)nc2ccccc12	-62.6% (active)
COc1ccc(-c2cc(C(=O)NCc3cc(OC)c(OC)c(OC)c3)[nH]n2)cc1	3.93% (inactive)
COc1ccc(C(=O)COC(=O)c2c(C)noc2C)cc1Cl	-19.5% (inactive)
COC(=O)c1c(C)oc2ccc(N(C(=O)Oc3ccccc3)S(=O)(=O)c3ccccc3)cc12	-63.7% (active)
Cc1oc2ccc(O)c(CN3CCC(C)CC3)c2c1C(=O)Nc1ccccc1	-68.4% (active)
CC(C)CC(NS(=O)(=O)c1ccc2c(c1)oc(=O)n2C)C(=O)NCc1ccccc1Cl (centres undefined)	-14.5% (inactive)
O=c1cc(COc2cccc(C(F)(F)F)c2)nc2sc3c(n12)CCCC3	-0.855% (inactive)
Cc1ccc(N2C(=O)C(CC(=O)Nc3cccc(F)c3)N(CCc3ccncc3)C2=O)cc1 (centres undefined)	-29.9% (inactive)
Cc1ccc(-c2nc(SCc3ccc(Br)cc3)n3[nH]c(=O)cc3n2)cc1	81.8% (inactive)
CC(C)c1nc(SCC(=O)Nc2cccc(C(=O)O)c2)c2c3c(sc2n1)CCCC3	-5.06% (inactive)
COc1ccc(S(=O)(=O)N/N=C\c2ccc(OC)c(COc3ccc(C)cc3[N+](=O)[O-])c2)cc1	12.7% (inactive)
Cc1ccc(NC(=O)CSc2nnc3[nH]c(=O)cc(C)n23)cc1Cl	-38.5% (inactive)
Cc1c(Br)c([N+](=O)[O-])nn1CC(=O)Nc1sc2c(c1C(=O)OC(C)C)CCC(C)C2 (centres undefined)	9.26% (inactive)
CCOc1ccc(N2CC(c3nc4ccccc4n3CCOc3ccc(OC)cc3)CC2=O)cc1 (centres undefined)	23.3% (inactive)
COc1ccc(Nc2ncc(C(=O)Nc3cc(C)ccc3OC)c3ccccc23)cc1	-108% (active)
c1ccc2cc3c(NCCN4CCOCC4)ccnc3cc2c1	-98.8% (active)

SMILES	activity change, negative = inhibition
NC(=O)C(Cc1ccccc1)NC(=O)C12CC3CC(CC(C3)C1)C2 (centres undefined)	50.8% (inactive)
CNS(=O)(=O)c1cccc(C(=O)NC2CCCc3ccccc32)c1 (centres undefined)	-19.2% (inactive)
Cc1cccc(-n2c(=O)c3c(c4cc(C)ccc4n3C)n(CC(=O)Nc3ccccc3Cl)c2=O)c1	-1.31% (inactive)
COc1ccc(CCCNC(=O)C2Cc3c(-c4cccc(C(N)=O)c4)ccnc3O2)cc1 (centres undefined)	-20.5% (inactive)
COC(=O)c1cccc(C(=O)N2CCCC(Nc3ccc4c(c3)OCCO4)C2)c1 (centres undefined)	-15.6% (inactive)
Cc1ccc(S(=O)(=O)c2nc(-c3cccs3)oc2N2CCCCC2)cc1	-15.8% (inactive)
Cc1cccc(N2CCN(C(=O)c3ccc(Nc4nc5ccccc5n5nnnc45)cc3)CC2)c1C	9.29% (inactive)
COCCNC(=O)c1ccc(N2CCC3(CC2)OCCO3)c([N+](=O)[O-])c1	-4.44% (inactive)
COC(=O)c1ccc(C2C(C(=O)Nc3ccccc3)=C(C)Nc3nc4ccccc4n32)cc1 (centres undefined)	1.76% (inactive)
Cc1ccc(-c2nn(C(C)(C)C)c3ncnc(N)c23)cc1	-69.5% (active)
CCc1ccccc1NC(=O)CN(C)C(=O)c1cc(C2CC2)nn1-c1ccccc1	-18% (inactive)
O=C(NCCc1ccc(Cl)cc1)c1ccc2c(c1)N(Cc1ccc(F)cc1)C(=O)CS2	2.62% (inactive)
CC1(Cc2cccc(C#N)c2)C(=O)Nc2ccc(-c3cccc(C(F)(F)F)c3)cc21 (centres undefined)	-96.6% (active)
CCC1CCC2(CC1)NC(=O)N(CC(=O)Nc1ccc(OC)cc1)C2=O (centres undefined)	-8.02% (inactive)
CN(CCc1cnn(C)c1)Cc1cn(C)nc1-c1ccccc1F	5.69% (inactive)
CC(C)Cn1c(-c2ccc(S(=O)(=O)N3CCOCC3)cc2)csc1=Nc1cc(Cl)ccc1Cl	0.205% (inactive)
CCC(CC)C(=O)N1CCc2cc(OC)c(OC)cc2C1COc1ccc(F)cc1 (centres undefined)	-15.5% (inactive)
Cc1cc(C)c(C#N)c(Nc2cccc(Br)c2)n1	34% (inactive)
COc1ccc(Cl)cc1NC(=O)C(C)Sc1nc2c(c(=O)[nH]1)CCCC2 (centres undefined)	12.7% (inactive)
CCc1ccc(CNC(=O)C2CCN(c3nn4cc(-c5ccc(F)cc5)nc4s3)CC2)cc1	0% (inactive)
COC(=O)c1ccc2c(c1)N(CC(=O)Nc1ccc(C)c(C)c1)C(=O)c1ccccc1S2	6.12% (inactive)
COc1ccc(-c2csc(NC3OC(=O)c4ccccc43)n2)cc1 (centres undefined)	-107% (active)
O=C(N/N=C/c1ccc([N+](=O)[O-])o1)c1cn(-c2ccccc2)nc1-c1ccc(F)cc1	-65.8% (active)
CC(C)(C)c1nnc2sc(SCC(O)=C(C#N)c3nc4ccccc4[nH]3)nn2c1=O	-4.66% (inactive)
CSc1nc(C)nc2c1c(=O)n(C)c(=O)n2C	6.36% (inactive)
COc1cc(Cl)cc(C2NC(=O)NC(C)=C2C(=O)NCc2ccccc2)c1O (centres undefined)	3.06% (inactive)
CCCNC(=O)c1nnc2n1CCN(C(=O)c1ccccc1OC)C2	-9.02% (inactive)

Source: PubChem BioAssay AID1259415 (National Center for Advancing Translational Sciences (NCATS), 2018)
